# Source: PubChem (National Center for Advancing Translational Sciences (NCATS))
# HCMV inh: qHTS Assay for inhibitors of the human cytomegalovirus (HCMV) | 4.5% of 410,000 active | HFF cells, HCMV-luciferase reporter, 72 h; active compounds read low | activity change, negative = inhibition, % at 57.5 µM; in the data active = activity change below about -60%; inconclusive = no clear call, values can overlap the other calls; inactive = above about -39%; also: % is scaled to controls: 0 for no effect and ±100 for the full control effect
#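 Screen run at 2 compound doses on HFFs infected with reporter HCMV, MOI 1 PFU/cell. Luciferase activity from cell lysates at 72 h post infection gave inhibition relative to buffer-only and Salinomycin wells.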
# Pf growth 48h: Primary qHTS for delayed death inhibitors of the malarial parasite plastid, 48 hour incubation; P. falciparum luciferase growth in erythrocytes, 48 h; Potency, µM (highest dose often 28.7 µM), without a hit: at the top dose activity change, negative = inhibition, most hits filed as inhibitors; 5.9% of 310,000 active; also: potency is read from the fitted curve at half-maximal effect; % is scaled to controls: 0 for no effect and ±100 for the full control effect
#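 Luciferase-expressing P. falciparum in infected erythrocytes (2% hematocrit, 0.1% parasitemia final) in RPMI 1640/0.5% Albumax were exposed to compound for 48 hours at 37 C, 5% CO2; growth read as luminescence.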
# SARS PLpro yeast: qHTS of Yeast-based Assay for SARS-CoV PLP; S. cerevisiae expressing SARS-CoV PLpro, growth rescue; Potency, µM (top dose mostly 32.9 µM), for inactives: at the top dose activity, positive = growth rescue, most hits filed as activators; 0.19% of 330,000 active; calls by dose curve; also: potency is read from the fitted curve at half-maximal effect; 0% is about no effect; nearly all actives have a fitted effect of over 55% in size
# Pf growth 96h: Primary qHTS for delayed death inhibitors of the malarial parasite plastid, 96 hour incubation; P. falciparum luciferase reporter growth, 96 h; Potency, µM (highest dose often 28.7 µM), inactives show top-dose activity change, negative = inhibition, hits mostly inhibitors; 6.9% of 320,000 active; also: potency is read from the fitted curve at half-maximal effect; % is scaled to controls: 0 for no effect and ±100 for the full control effect
#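 P. falciparum expressing integrated firefly luciferase, in erythrocytes at 2% hematocrit, 0.05% parasitemia, incubated with compounds 96 h at 37 C, 5% CO2. Growth inhibition read as loss of luminescence; two-generation exposure targets delayed-death apicoplast inhibitors.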
# Sm TGR inh: qHTS Assay for the Inhibitors of Schistosoma Mansoni Peroxiredoxins. Schistosoma mansoni thioredoxin glutathione reductase (TGR), Q962Y6. purified TGR, DTNB reduction, TNB absorbance 405 nm. Potency, µM (doses to about 114 µM), for inactives: at the top dose activity change, negative = inhibition, actives largely listed as inhibitors. 3% of 360,000 active. AID 485364, 2010; also: potency is read from the fitted curve at half-maximal effect; % is scaled to controls: 0 for no effect and ±100 for the full control effect; nearly all actives have a fitted effect of over 60% in size
#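 TGR 20 nM + NADPH 100 uM (dispensed conc.), cpd preinc 15 min RT; start with NADPH (500 uM addition) then DTNB (15 mM addition). Kinetic TNB absorbance, 405 nm filter. Four-parameter Hill fit across titration.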
# HCV inhibitor: qHTS Assay for Inhibitors of Hepatitis C Virus (HCV); Huh7.5.1 HCVcc-Cre infection, luciferase reporter, 44 h; 3.4% of 340,000 active; AID 651820, 2012; Potency, µM (highest dose often 41.8 µM), inactives show at the top dose activity change, negative = inhibition, actives largely listed as inhibitors; also: potency is read from the fitted curve at half-maximal effect; % is scaled to controls: 0 for no effect and ±100 for the full control effect
#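 A cell-based infection assay in which seeded cells (1,000 per well) receive test compound after 4 h, are inoculated with HCVcc-Cre at approximately 0.5 moi, and are incubated 44 h before luminescence detection.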
# * hit, by the source's call; ? = inconclusive; . = no result shown. In the library only some 15% were active in any assay of this set; here they are far more common. Unless noted, calls follow the shape of the dose curve; as a rule, active = well fitted curve in the direction sought with a large enough effect; inconclusive = small, poorly fitted or top-dose-only effect, or another doubt; inactive = no such curve, though single readings can be large; an effect the other way counts as inactive or inconclusive.
SMILES,HCMV inh,Pf growth 48h,SARS PLpro yeast,Pf growth 96h,Sm TGR inh,HCV inhibitor
Cc1ccc(C(=O)NC(=C(Cl)Cl)S(=O)(=O)c2ccc(C)cc2)cc1,-60*,9%,-9%,3%,18µM*,-18%
CCOc1ccc(C(C)=O)cc1NC(=O)/C=C\C(=O)O,-38,40%,-1%,10µM*,-25%,10%
COC(=O)[C@]1(Cc2ccccc2)N[C@H](c2ccc(-c3cccc(Cl)c3)cc2)[C@@H]2C(=O)N(C)C(=O)[C@@H]21,4,13µM*,-7%,5.2µM*,21%,?
CC(=O)Nc1ccc(/C(C)=N/NS(=O)(=O)c2ccccc2)cc1,-18,23%,-3%,46%,2%,-1%
O=c1ccc(-c2nc3ccccc3n2Cc2ccccc2Cl)c[nH]1,2,-33%,0%,?,5%,6%
O=C(Nc1ccc2c(c1)N(C1CCCC1)C(=O)c1ccccc1S2)c1ccccc1,-64*,.,.,.,7%,.
Cc1nc2ccccc2c2oc(C(=O)NCCN3CCN(C)CC3)cc12,-70*,.,-4%,-4%,0%,-1%
CCOC(=O)C(C#N)(Cc1cc(OC)cc(OC)c1)Cc1cc(OC)cc(OC)c1,-10,.,.,.,.,.
Nc1ccc(-n2c(N)c(C(=O)NCc3ccc4c(c3)OCO4)c3nc4ccccc4nc32)cc1,-5,.,.,.,.,2.5µM*
COc1ccc(C(CNC(=O)c2cc3ccccc3cc2OC)N2CCCC2)cc1 (stereo unspecified),-29,.,-3%,4.1µM*,-8%,?
COc1cc2c(cc1OC)/C(=C/C(=O)c1ccc(F)cc1)NCC2,-25,?,-5%,12µM*,-17%,?
COc1cccc(C2=NOC(C(=O)Nc3cc(C)on3)C2)c1 (stereo unspecified),-102*,-6%,1%,-7%,19%,4%
c1ccc(-c2nc(NC3CCCC3)c3ccccc3n2)cc1,20,?,-6%,10µM*,-12%,1.3µM*
CCc1ccc(CN(C)C(=O)C2CCC(=O)N(CC3CCCCC3)C2)cc1 (stereo unspecified),20,?,-4%,13µM*,1%,6%
O=S(=O)(c1ccc2c(c1)CCN2)N1CCCCCC1,56,.,.,.,-3%,.
CC(C)NC(=O)CN(C(=O)CCC(=O)Nc1nccs1)c1ccc2c(c1)OCO2,-16,20%,8%,13µM*,2%,-10%
CC(C)c1nc2oc3c(NCCO)ncnc3c2c2c1COC(C)(C)C2,40,-7%,-1%,?,1%,8%
O=C(Nc1ccccc1NC(=O)c1ccccc1Cl)c1ccccc1Cl,-24,?,3%,15µM*,-28%,-11%
COc1ccc(S(=O)(=O)N2CCCCC2)cc1NC(=O)CN1CCN(C(C)=O)CC1,?,?,0%,0%,-11%,3%
COc1ccc(CCNC(=S)N2CCC(C(=O)c3ccc(F)cc3)CC2)cc1OC,?,?,-1%,10%,6%,0.5µM*
O=C(NC(NC(=O)c1ccccc1)C(=O)c1ccccc1)c1ccccc1,2,-19%,23%,2.3µM*,6%,-3%
O=C1NN=C(c2ccc(Cl)cc2)CC1c1cccc(Br)c1 (stereo unspecified),-6,4.1µM*,-14%,12%,4%,-17%
Cc1cccc(-n2c(C)c(C)c3c(N)ncnc32)c1,33,?,-1%,-5%,1%,-21%
COc1ccc2c(c1)-c1nc(/N=C/c3ccccc3O)sc1CC2,7,34%,-43%,?,-1%,10µM*
COc1ccc(S(=O)(=O)N(Cc2nc(-c3cccc(C)c3)no2)C2CCCCC2)cc1,-33,.,.,.,2%,.
CCC1=[N+](CC(=O)c2ccc(C)cc2)CCn2cccc21,3,?,-1%,-2%,.,9%
CC(C)n1cc(CN2CCC(C(=O)Nc3ccc(Oc4ccccc4F)cc3)CC2)cn1,?,?,1%,-2%,1%,11µM*
